Reference: PubChem BioAssay (EPA / NIEHS)
Values joined by “and” are separate entries in the source; they are usually repeats but may differ in a detail not shown here. Equal entries are not always repeated. Results filed as inconclusive are left out. Some compounds were tested as several samples or in several runs, with calls that do not always agree. Active and inactive are the calls of the source. Rule for the calls, unless noted: active = hit-call score of the fitted dose curve at least 0.9, where 1 is the maximum; inconclusive = response in the unintended direction; inactive = score below 0.9.

Assays:
[1] = BSK_4H_Eotaxin3: BioMAP Diversity Plus: 4H Assay for Eotaxin 3 Biomarker Activity (AID 2283000; active = hit-call score of the fitted dose curve at least 0.9, where 1 is the maximum; inactive = score below 0.9); conditions: primary human endothelial cells (HUVEC); actives raise or lower the signal
Summary of the method: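 Chemicals were added to human umbilical vein endothelium cultures, and Eotaxin-3 was quantified by ELISA at 24 h. Values were derived by bidirectional fitting with DMSO serving as negative control and activity baseline.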

[2] = target: human Peroxisome Proliferator-activated Receptor alpha (PPARa), PPARA (gene 5465) (UniProt Q07869); assay: ATG_PPARa_TRANS: Attagene TRANS-FACTORIAL HepG2 Assay for human Peroxisome Proliferator-activated Receptor alpha (PPARa) (AID 2283001);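 for AC50: potency for gain of reporter signal over DMSO so agonist or activator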
Summary of the method: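 Reporter transcripts quantified by RT-PCR plus capillary electrophoresis after 24 h treatment, fitted upward relative to DMSO. Cells: human HepG2 transiently carrying multiple GAL4-UAS reporter units driven by NR-Gal4 chimeras.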

[3] = read-out: Intercellular Adhesion Molecule 1 (ICAM1), ICAM1 (gene 3383); assay: BSK_3C_ICAM1: BioMAP Diversity Plus: 3C Assay for Intercellular Adhesion Molecule 1 (ICAM1) Biomarker Activity (AID 2283003; active = hit-call score of the fitted dose curve at least 0.9, where 1 is the maximum; inactive = score below 0.9); conditions: primary human endothelial cells (HUVEC); actives raise or lower the signal
Summary of the method: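 Chemicals are dosed onto primary human umbilical vein endothelium (3C system). After 24 h, ICAM-1 is measured by ELISA, and responses are fitted bidirectionally relative to DMSO.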

[4] = BSK_3C_Proliferation: Cell Proliferation Assessment in the BioMAP Diversity Plus: 3C Assay (AID 2283006; active = hit-call score of the fitted dose curve at least 0.9, where 1 is the maximum; inactive = score below 0.9;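 for AC50: potency may reflect either rise or fall in cell number versus DMSO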); conditions: primary human endothelial cells (HUVEC)
Summary of the method: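 Cells (human umbilical vein endothelial, sub-confluent) receive test chemical; after 48 h they are fixed in 10% trichloroacetic acid, stained with 0.1% SRB and read at 560 nm. Activity is referenced to DMSO, fitting increases and decreases.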

[5] = target: Peroxisome proliferator-activated receptor gamma (Homo sapiens) (UniProt P37231); assay: ATG_PPARg_TRANS: Attagene TRANS-FACTORIAL HepG2 Assay for human Peroxisome Proliferator-activated Receptor-gamma (PPARg) (AID 2283007)
Summary of the method: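 After 24 h of chemical exposure, transfected HepG2 cells carrying PPARγ-Gal4 chimera reporter constructs are lysed for RNA. Reporter transcripts are measured by RT-PCR and capillary electrophoresis with fluorescent labelling, and gain of signal is fitted versus DMSO.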

[6] = target: Nuclear receptor subfamily 1 group I member 2 (Homo sapiens) (UniProt O75469); assay: ATG_PXR_TRANS: Attagene TRANS-FACTORIAL HepG2 Assay for human Pregnane X Receptor (PXR) (AID 2283008)
Summary of the method: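 HepG2 transfected (FuGene 6) with GAL4-UAS reporter units + PXR-Gal4 chimera; dosed 24 h. Total RNA → oligo(dT) RT → PCR → 6-FAM primer extension → HpaI cut → CE. Gain-of-signal vs DMSO.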

[7] = target: human Peroxisome Proliferator-activated Receptor delta (PPARd), PPARD (gene 5467) (UniProt Q03181); assay: ATG_PPARd_TRANS: Attagene TRANS-FACTORIAL HepG2 Assay for human Peroxisome Proliferator-activated Receptor delta (PPARd) (AID 2283002)
Summary of the method: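 Cell-based TRANS reporter: HepG2, transient MRTU transfection, 24 h exposure. Readout = reporter mRNA (RT-PCR/CE, 6-FAM). Gain-of-signal fit vs DMSO control.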

[8] = target: Retinoic acid receptor alpha (Homo sapiens) (UniProt P10276); assay: ATG_RARa_TRANS: Attagene TRANS-FACTORIAL HepG2 Assay for human Retinoic Acid Receptor alpha (RARa) (AID 2283005)
Summary of the method: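 Reporter transcripts, measured by RT-PCR with fluorescent labeling and capillary electrophoresis after 24 h dosing, reflect activity of an exogenous human RARa–GAL4 fusion in transiently transfected HepG2. Fitted for increase relative to DMSO.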

[9] = target: human Retinoic Acid Receptor beta (RARb), RARB (gene 5915) (UniProt P10826); assay: ATG_RARb_TRANS: Attagene TRANS-FACTORIAL HepG2 Assay for human Retinoic Acid Receptor beta (AID 2283004)
Summary of the method: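 Transient transfection of HepG2 with multiple reporter units → chemical dosing, 24 h → total RNA isolation → RT with oligo(dT) → reporter-specific PCR, 6-FAM primer extension, HpaI digest → capillary electrophoresis. Positive direction vs DMSO control.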

[10] = target: human Retinoic Acid Receptor gamma (RARg), RARG (gene 5916) (UniProt P13631); assay: ATG_RARg_TRANS: Attagene TRANS-FACTORIAL HepG2 Assay for human Retinoic Acid Receptor gamma (RARg) (AID 2283009)
Summary of the method: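 TRANS format measured activity of exogenous NR-GAL4 fusion (RARg) in transfected HepG2 liver cells after 24 h dosing. Induced reporter RNA was detected by RT-PCR/capillary electrophoresis fluorescence, analysed in the positive direction against DMSO.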

Measured: AC50

Sequence of human Retinoic Acid Receptor gamma (RARg), RARG (gene 5916) (P13631 whole entry, looked up, the tested form may be a part): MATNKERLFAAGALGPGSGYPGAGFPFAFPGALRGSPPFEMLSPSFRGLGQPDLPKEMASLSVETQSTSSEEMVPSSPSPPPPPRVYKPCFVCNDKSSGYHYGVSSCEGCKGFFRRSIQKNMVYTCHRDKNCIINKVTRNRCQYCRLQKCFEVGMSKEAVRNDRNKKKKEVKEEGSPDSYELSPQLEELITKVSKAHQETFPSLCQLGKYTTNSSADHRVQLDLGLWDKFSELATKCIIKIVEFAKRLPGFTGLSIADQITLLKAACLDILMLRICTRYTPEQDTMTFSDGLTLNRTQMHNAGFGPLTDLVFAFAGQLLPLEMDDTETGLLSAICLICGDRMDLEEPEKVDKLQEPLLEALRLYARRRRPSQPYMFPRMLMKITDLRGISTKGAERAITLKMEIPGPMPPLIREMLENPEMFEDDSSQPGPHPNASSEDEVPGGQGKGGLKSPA
Sequence of Nuclear receptor subfamily 1 group I member 2 (Homo sapiens) (O75469 whole entry, looked up, the tested form may be a part): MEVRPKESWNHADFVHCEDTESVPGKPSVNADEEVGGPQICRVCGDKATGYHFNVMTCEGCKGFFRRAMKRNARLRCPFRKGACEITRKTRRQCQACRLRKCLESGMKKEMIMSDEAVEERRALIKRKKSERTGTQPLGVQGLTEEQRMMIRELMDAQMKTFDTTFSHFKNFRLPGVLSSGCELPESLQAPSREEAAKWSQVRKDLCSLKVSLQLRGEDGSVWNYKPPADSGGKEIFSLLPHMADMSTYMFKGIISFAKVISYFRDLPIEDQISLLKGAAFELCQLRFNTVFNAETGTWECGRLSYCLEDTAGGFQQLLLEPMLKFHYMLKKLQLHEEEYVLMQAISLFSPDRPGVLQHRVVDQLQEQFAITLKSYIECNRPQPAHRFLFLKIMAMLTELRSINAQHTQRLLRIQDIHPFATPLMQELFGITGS
Sequence of human Peroxisome Proliferator-activated Receptor delta (PPARd), PPARD (gene 5467) (Q03181 whole entry, looked up): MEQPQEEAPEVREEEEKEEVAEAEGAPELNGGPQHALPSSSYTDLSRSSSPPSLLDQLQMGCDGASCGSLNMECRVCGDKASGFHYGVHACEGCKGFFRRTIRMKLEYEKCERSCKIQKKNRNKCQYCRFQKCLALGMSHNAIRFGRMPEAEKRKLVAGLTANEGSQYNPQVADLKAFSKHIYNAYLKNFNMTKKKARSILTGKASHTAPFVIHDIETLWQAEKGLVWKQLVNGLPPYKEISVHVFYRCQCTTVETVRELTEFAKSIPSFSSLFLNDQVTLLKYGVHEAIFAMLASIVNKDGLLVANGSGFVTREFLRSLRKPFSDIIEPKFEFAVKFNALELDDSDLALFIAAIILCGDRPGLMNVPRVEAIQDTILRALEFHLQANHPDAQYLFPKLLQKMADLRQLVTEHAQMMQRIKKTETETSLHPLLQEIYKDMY
Sequence of Peroxisome proliferator-activated receptor gamma (Homo sapiens) (P37231 whole entry, looked up, the tested form may be a part): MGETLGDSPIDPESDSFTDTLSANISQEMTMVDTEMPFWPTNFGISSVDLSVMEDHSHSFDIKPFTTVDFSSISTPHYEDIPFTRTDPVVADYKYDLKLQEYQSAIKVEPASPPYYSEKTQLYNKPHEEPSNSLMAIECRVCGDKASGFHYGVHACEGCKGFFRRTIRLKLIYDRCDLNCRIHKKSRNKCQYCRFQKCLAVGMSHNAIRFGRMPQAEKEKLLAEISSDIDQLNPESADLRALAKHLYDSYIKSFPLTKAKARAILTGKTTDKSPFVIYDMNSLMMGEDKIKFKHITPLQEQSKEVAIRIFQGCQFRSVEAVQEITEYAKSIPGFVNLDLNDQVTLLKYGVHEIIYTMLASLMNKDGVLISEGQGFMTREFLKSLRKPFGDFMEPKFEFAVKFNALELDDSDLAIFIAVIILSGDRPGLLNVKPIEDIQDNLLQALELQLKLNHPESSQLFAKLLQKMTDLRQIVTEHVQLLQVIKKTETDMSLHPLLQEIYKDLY
Sequence of human Retinoic Acid Receptor beta (RARb), RARB (gene 5915) (P10826 whole entry, looked up): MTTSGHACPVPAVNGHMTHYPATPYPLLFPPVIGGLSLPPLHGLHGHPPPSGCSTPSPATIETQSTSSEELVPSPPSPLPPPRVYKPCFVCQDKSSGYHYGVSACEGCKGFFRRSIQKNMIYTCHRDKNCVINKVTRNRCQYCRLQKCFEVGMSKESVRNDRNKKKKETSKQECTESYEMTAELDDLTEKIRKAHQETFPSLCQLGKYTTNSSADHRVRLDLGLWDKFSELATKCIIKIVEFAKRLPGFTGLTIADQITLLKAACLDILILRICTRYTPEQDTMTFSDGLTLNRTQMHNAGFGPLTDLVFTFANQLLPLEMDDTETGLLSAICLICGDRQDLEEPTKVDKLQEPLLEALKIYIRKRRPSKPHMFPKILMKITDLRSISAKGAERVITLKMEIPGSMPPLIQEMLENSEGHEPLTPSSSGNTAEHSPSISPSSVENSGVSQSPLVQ
Sequence of human Peroxisome Proliferator-activated Receptor alpha (PPARa), PPARA (gene 5465) (Q07869 whole entry, looked up, the tested form may be a part): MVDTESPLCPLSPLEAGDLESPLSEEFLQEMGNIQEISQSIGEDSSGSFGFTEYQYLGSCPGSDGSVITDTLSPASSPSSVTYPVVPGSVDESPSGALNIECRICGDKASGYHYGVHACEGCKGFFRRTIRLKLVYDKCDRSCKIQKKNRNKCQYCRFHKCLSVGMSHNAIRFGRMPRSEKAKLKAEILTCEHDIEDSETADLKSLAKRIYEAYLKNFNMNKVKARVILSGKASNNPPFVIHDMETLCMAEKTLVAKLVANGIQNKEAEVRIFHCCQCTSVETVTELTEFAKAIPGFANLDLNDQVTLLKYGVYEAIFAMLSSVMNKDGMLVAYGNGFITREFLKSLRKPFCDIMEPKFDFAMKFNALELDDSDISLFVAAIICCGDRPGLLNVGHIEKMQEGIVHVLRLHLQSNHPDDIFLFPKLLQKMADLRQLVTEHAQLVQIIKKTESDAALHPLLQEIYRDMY
Sequence of Retinoic acid receptor alpha (Homo sapiens) (P10276 whole entry, looked up, the tested form may be a part): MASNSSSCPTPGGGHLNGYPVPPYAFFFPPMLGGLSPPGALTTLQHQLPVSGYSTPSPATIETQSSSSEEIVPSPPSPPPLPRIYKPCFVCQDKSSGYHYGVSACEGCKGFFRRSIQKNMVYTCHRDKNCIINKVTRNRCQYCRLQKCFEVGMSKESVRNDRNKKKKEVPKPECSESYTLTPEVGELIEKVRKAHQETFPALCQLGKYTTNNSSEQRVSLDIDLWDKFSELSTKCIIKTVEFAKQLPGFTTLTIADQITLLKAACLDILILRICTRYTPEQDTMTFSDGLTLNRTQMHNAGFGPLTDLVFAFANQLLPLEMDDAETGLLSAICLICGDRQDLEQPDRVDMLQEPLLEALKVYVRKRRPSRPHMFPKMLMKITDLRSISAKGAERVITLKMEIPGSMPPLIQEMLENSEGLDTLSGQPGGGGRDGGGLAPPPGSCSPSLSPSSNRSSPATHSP

CC(=O)OC(C)(C)C1CC=C(C)CC1 (stereo not given)
inactive: [2] | [3] | [5]
active: [1] 33.3 µM | [4] 28.4 µM | [6] 33.8 µM

O=S1(=O)CC(Cl)(Cl)C(Cl)(Cl)C1
inactive: [2] | [5] | [6]
active: [1] 0.408 µM | [3] 1.02 µM | [4] 0.191 µM

C=CC(=O)OCC(CO)(COC(=O)C=C)COC(=O)C=C
inactive: [2] | [7] | [5]
active: [1] 0.41 µM | [3] 0.574 µM | [4] 0.131 µM

C=C(C)C(N)=O
inactive: [1] | [3] | [8] | [4]

c1ccc2c(c1)-c1ccc3ccc4cccc5cc-2c1c3c45
active: [1] 0.981 µM
not listed: [8] | [9] | [10]
inactive: all other assays above

CC(=O)c1ccc(C)cc1
inactive: [1] | [2] | [3] | [4]

CCOC(=O)CCCCCCCCC(=O)OCC
inactive: [1] | [2] | [3] | [4] | [5]

CCn1cc(C(=O)O)c(=O)c2ccc(C)nc21
inactive: [1] | [3] | [9] | [4] | [5] | [6]

COC(=O)c1ccc(C(=O)OC)cc1
not listed: [5] | [7] | [10]
inactive: all other assays above

CCOC(=O)C=Cc1ccccc1
active: [5] 25.4 µM | [6] 30.8 µM
inactive: [1] | [2] | [3] | [4] | [10]

OCC(F)(OC(F)(F)C(F)(OC(F)(F)C(F)(F)C(F)(F)F)C(F)(F)F)C(F)(F)F (stereo not given)
active: [4] 3.78 µM and 2.59 µM
inactive: [1] | [3]

COc1ccccc1NC(=O)CC(C)=O
active: [6] 37 µM
not listed: [8] | [9] | [10]
inactive: all other assays above

C=C(C)C(=O)OCCC(F)(F)C(F)(F)C(F)(F)C(F)(F)C(F)(F)C(F)(F)C(F)(F)C(F)(F)F
inactive: [1] | [3] | [4]

CC(C)Cc1ccc(C(C)C(=O)O)cc1 (stereo not given)
active: [2] 31 µM
inactive: [1] | [3] | [4] | [6] | [10]

O=C(O)C(F)(F)C(F)(F)C(F)(F)C(F)(F)C(F)(F)C(F)(F)C(F)(F)C(F)F
inactive: [1] | [3] | [4]

c1ccc(Sc2ccccc2)cc1
active: [1] 30.7 µM | [4] 27.6 µM
inactive: [2] | [3] | [5] | [6]

O=C(c1ccc(OCCN2CCCCC2)cc1)c1c(-c2ccc(O)cc2)sc2cc(O)ccc12
active: [1] 34.4 µM | [3] 38.2 µM | [4] 12.9 µM | [5] 13.7 µM [middle of 4 runs] | [6] 1.97 µM and 3.44 µM
inactive: [2] | [7] | [5] | [6]

C[C@]12CC[C@@H]3c4ccc(O)cc4CC[C@H]3[C@@H]1CC[C@@H]2O
active: [1] 20 µM | [4] 8.41 µM | [6] 5.7 µM and 3.83 µM and 4.54 µM
inactive: [2] | [3] | [9] | [8] | [5] | [6] | [10]

CC(C)(C)c1cccc(O)c1
active: [6] 27.2 µM
not listed: [7] | [9]
inactive: all other assays above

CC(=O)OCC=C(C)CCC=C(C)CCC=C(C)C
inactive: [1] | [2] | [3] | [4]
active: [5] 18.9 µM | [6] 15.7 µM

OCCN1CCOCC1
not listed: [5] | [7] | [8]
inactive: all other assays above

CCCCN(CCO)CCO
inactive: [1] | [2] | [3] | [4] | [5]

CCCCCCCC1CCCC1=O (stereo not given)
inactive: [2] | [5] | [10]
active: [1] 31.9 µM | [3] 31.3 µM | [4] 36.8 µM | [6] 34.2 µM

CCCCCCCCCCCCS
active: [1] 28 µM | [3] 29.8 µM | [4] 14.4 µM
inactive: [2] | [5] | [6]

O=C1OC2(c3ccc(O)cc3Oc3cc(O)ccc32)c2ccccc21
active: [4] 20 µM | [6] 0.896 µM
inactive: [1] | [2] | [7] | [3] | [5]

CC1=CC(C)C(C=O)C(C)C1 (stereo not given) (tested in a mixture with another compound)
inactive: [1] | [2] | [3] | [4] | [5] | [6]

C=C(F)C(=O)OC(C(F)(F)F)C(F)(F)F
inactive: [1] | [3] | [4]

CC/C(=C(\c1ccccc1)c1ccc(OCCN(C)C)cc1)c1ccccc1
active: [1] 7.7 µM and 7.63 µM | [3] 11.1 µM and 11.9 µM | [4] 5.46 µM and 6.63 µM | [6] 2.01 µM and 3.57 µM and 5.25 µM
inactive: [2] | [7] | [9] | [8] | [5] | [6]
